# Test results taken from PubChem BioAssay (NCI).
# About 83,000 compounds went through this panel and 20% of them were active in at least one assay; those are over-represented in the sample as a whole.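 Method: cells in 96-well plates; compound added at one concentration; 48 h incubation; percent growth measured; values under 10 scored active.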 A number with no mark means an inactive call. Active and inactive are the calls of the source.
# Tests used:
# Experiment in all cases: NCI-60 one-dose screen, 48 h (100 = growth as untreated, 0 = no growth, -100 = all killed)
# Conditions in all cases: 10 µM unless noted
# [1] = system: NCI-H23 lung
# [2] = system: NCI-H226 lung
# [3] = system: NCI-H322M lung
# [4] = system: HOP-62 NSCLC
# [5] = system: HOP-92 NSCLC
# [6] = system: NCI-H522 lung
# [7] = system: A549/ATCC NSCLC
# [8] = system: 786-0 renal
# [9] = system: COLO 205 colon
# [10] = system: DU-145 prostate
# [11] = system: K-562 leukemia
# [12] = system: MALME-3M melanoma
# [13] = system: MDA-MB-231 breast
# [14] = system: RXF 393 renal
# [15] = system: SF-268 CNS
# [16] = system: SF-295 CNS
# [17] = system: SF-539 CNS
# [18] = system: UACC-257 melanoma
# [19] = system: M14 melanoma
# [20] = system: NCI-H460 lung
SMILES,growth [1] [%],growth [2] [%],growth [3] [%],growth [4] [%],growth [5],growth [6],growth [7],growth [8],growth [9],growth [10],growth [11],growth [12],growth [13] [%],growth [14],growth [15],growth [16],growth [17],growth [18] [%],growth [19],growth [20]
COc1ccc(CC(C#N)c2cc3ccccc3[nH]2)cc1 (stereo not given),87.1,90.6,92.9,89,49.7%,84.3%,86.3%,94.7%,99.8%,101%,80.5%,89.3%,82.3,94.1%,90.7%,94.1%,97.5%,94.3,84.2%,
CN(C)c1ccc(Nc2cc(-c3cccc(OC(F)(F)F)c3)nc3ccc(N4CCCC4)cc23)cc1,27.2,103,46.3,61.3,85.3%,87.7%,-32.8% (active),2.11% (active),70.6%,50.3%,-20.9% (active),-90.4% (active),12.3,88.8%,-13.4% (active),108%,91.6%,14.1,-76.3% (active),
O=C(O)CCCN1C(=O)/C(=C/C(Cl)=C/c2ccccc2)SC1=S,31.3,41.9,77.2,88,14.2%,12.2%,65%,-11.5% (active),11.6%,18.9%,14.7%,-2.99% (active),38.1,-16.5% (active),56.1%,49.5%,10%,40.8,9.62% (active),
COc1cc(CNC(=O)/C=C/C=C/c2ccc3c(c2)OCO3)ccc1OCc1cn(-c2ccc(C)c(C)c2)nn1,66.8,47.8,82.3,92.5,-4.29% (active),59.5%,,106%,80.5%,85.9%,68.6%,75.1%,78.7,47.6%,107%,94.8%,55.8%,65,61.4%,
COP(=O)(OC)C(C)(C)CC(=O)CC(C#N)(C#N)C(C#N)C#N,98.7,92.9,99.3,98.1,55.9%,,104%,105%,107%,113%,91.1%,96.8%,100,97.8%,98%,101%,102%,103,96.2%,
CO[C@H]1/C=C(/C)CCC[C@H](C)[C@H](O)[C@@H](C)C(=O)C(C)(C)[C@@H](O)CC(=O)O[C@@H]1/C(C)=C/c1csc(C)n1,34.7,50.3,12.8,29.4,66.6%,-29.1% (active),17.5%,57.1%,-53% (active),-48.1% (active),13.9%,45.2%,10.3,-23.4% (active),36.5%,-17.8% (active),1.38% (active),56.2,3.27% (active),
CCSc1nc(NC)c2cc(-c3ccc(C(F)(F)F)cc3)ccc2n1,94.3,93.3,97.8,101,97.6%,93.7%,100%,102%,107%,105%,105%,96.9%,90.3,90.5%,103%,102%,103%,106,96.5%,
CCCC(=O)NC(c1ccc2c(c1)OCO2)c1ccc2cccnc2c1O (stereo not given),,12.2,25.9,20.4,31.4%,-4.35% (active),20.8%,19.8%,8.58% (active),36.5%,7.6% (active),13.4%,31.2,18.3%,15.8%,13.9%,9.93% (active),19.1,4.9% (active),9.17% (active)
